Mtb betalactam: beta-lactam sensitization of Mtb H37Rv; M. tuberculosis H37Rv growth with meropenem, percent inhibition; inhibition, % at 25 µM; 0.27% of 330,000 active; AID 434955; call rule not given here;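 note: growth measured after seven days incubation then overnight dye step; 0% = bacteria only wells and 100% = bacteria with antibiotic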
Mtb FBA inh: inhibitors of M. tuberculosis fructose-bisphosphate aldolase. purified M. tuberculosis FBA, fluorescence read-out. inhibition, % at 1 µM. 2.3% of 360,000 active. AID 588726; in the data active = inhibition above about 27%;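 note: 0% = vehicle and 100% = reference inhibitor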
UGM FP inh: inhibitors of M. tuberculosis UDP-galactopyranose mutase; 0.06% of 320,000 active; purified UGM, fluorescence polarization probe displacement; inhibition, % at 10 µM; in the data active = inhibition above about 10%, passing the limit was not always enough; inconclusive = no clear call, values can overlap the other calls
RecA splice inh: Mtb RecA intein splicing inhibition; P9WHJ3; inhibition, % (concentration not given with the values); 0.75% of 290,000 active; cell-free RecA intein splicing, fluorescence; in the data active = inhibition above about 30%; inconclusive = no clear call, values can overlap the other calls;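 note: 0% = vehicle wells and 100% = reference inhibitor control wells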
Rv3671c protease: inhibits the M. tuberculosis serine protease Rv3671c | P9WHR9 | inhibition, % at 5.96 µM | 0.048% of 320,000 active | AID 2606; in the data active = inhibition above about 38%;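 note: extracellular domain of Rv3671c used as enzyme; 0% = enzyme with DMSO and 100% = no enzyme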
Target sequence (P9WHR9 whole entry, looked up, the tested form may be a part): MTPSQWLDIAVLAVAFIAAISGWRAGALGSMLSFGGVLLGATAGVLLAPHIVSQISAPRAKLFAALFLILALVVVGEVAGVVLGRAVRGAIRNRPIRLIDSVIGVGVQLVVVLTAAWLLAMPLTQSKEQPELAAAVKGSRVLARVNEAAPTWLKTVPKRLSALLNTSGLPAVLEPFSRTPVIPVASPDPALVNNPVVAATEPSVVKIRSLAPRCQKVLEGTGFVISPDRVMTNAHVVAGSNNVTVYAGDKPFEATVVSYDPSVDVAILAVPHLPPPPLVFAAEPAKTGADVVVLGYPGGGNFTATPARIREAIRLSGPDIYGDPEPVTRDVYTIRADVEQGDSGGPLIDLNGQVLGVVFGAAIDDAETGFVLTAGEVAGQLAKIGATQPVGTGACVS
GDH-TPI inh: counter-screen for M. tuberculosis FBA inhibitors: GDH-TPI coupled enzymes. AID 588335. GDH-TPI coupled enzyme counterscreen, NADH absorbance. 1.2% of 360,000 active. inhibition, % at 4.8 µM; in the data active = inhibition above about 30%;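 note: 0% = DMSO wells and 100% = wells lacking the enzyme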
Starred values were filed as active, the others as inactive; i = inactive; ? = inconclusive; · = no result shown; + = active, no number. An excerpt weighted towards active compounds, which were near 4% of everything screened.

SMILES	Mtb betalactam	Mtb FBA inh	UGM FP inh	RecA splice inh	Rv3671c protease	GDH-TPI inh
COc1ccccc1NC(=O)CCCCCN1C(=O)c2cccc3cccc(c23)C1=O	-2	2	5	·	-13	9
Cc1c(C)c2c(OCC(=O)N3CCC(O)CC3)cc3c(c2oc1=O)CCC(C)(C)O3	-6	+	0	·	-2	31*
COc1ccc(Nc2ccnc3ccccc23)cc1	-2	0	-2	2	0	32*
Nc1ccc2nc(-c3ccccc3)sc2c1	81	+	-5	-1	1	26
CN1C(C(=O)Nc2ccccn2)=C(O)c2ccccc2S1(=O)=O	0	-2	-1	1	2	33*
COc1ccc(-c2nnc(NC(=O)c3cc(C)on3)s2)cc1	96	2	-2	0	5	35*
Nc1ccc2c(C(F)(F)F)cc(C(F)(F)F)nc2n1	-1	+	0	-5	0	12
NNC(=S)Nc1cc(S(=O)(=O)N2CCOCC2)ccc1N1CCOCC1	-2	-1	-1	1	-4	4
O=c1c2ccccc2nc(/C=C/c2ccccc2)n1-c1ccc(O)cc1	100	6	1	1	-28	19
C=CCn1c(=N)c(C(=O)OCC)cc2c(=O)n3cccc(C)c3nc21	3	·	0	·	1	·
CCC(NC(=O)c1ccc(C#CC2(O)CCCCC2)cc1)C(=O)O (centres undefined)	0	4	1	1	-3	4
COc1ccccc1NC1=C(C)C(=O)CC1	-4	6	1	-6	-9	16
COc1ccc(NC(=O)Cn2cc(C(=O)c3ccco3)c3ccccc32)cc1	8	1	2	·	-26	31*
CCCNc1oc(-c2cccc3ccccc23)nc1C#N	18	148*	1	·	11	20
O=C(Nc1ccc2c(c1)[nH]c(=O)c1ccccc12)C(F)(F)F	·	6	·	·	·	13
CC(C)CC(=O)Nc1ccc(-c2nc3ccccc3c(=O)o2)cc1	98	1	3	0	-7	7
O=c1c2ccccc2oc2ccc(NCCCN3CCOCC3)cc12	-8	1	0	-13	3	8
C(=NN1CCCCCC1)c1ccccc1	·	1	·	·	·	7
Cc1cccn2c(=O)c3cc(C(=O)NCCN4CCOCC4)c(=N)n(Cc4ccc(F)cc4)c3nc12	3	156*	2	-427	8	7
CCc1ccc(S(=O)(=O)c2n[nH]n3c2nc(=O)c2ccccc23)cc1	8	25	2	-5	-6	4
CNc1oc(-c2ccccc2)nc1C#N	-11	181*	0	-3	0	0
O=C(O[C@@H]1Cc2c(O)cc(O)cc2O[C@@H]1c1cc(O)c(O)c(O)c1)c1cc(O)c(O)c(O)c1	·	·	·	5	·	·
CC1=NN(c2ccccc2)C(=O)/C1=C\c1cc(C)n(C)c1C	-3	-14	1	22	0	8
O=C(N/N=C/c1sc(=O)[nH]c1-[n+]1ccccc1)c1ccccc1[O-]	-8	-5	1	0	3	55*
Oc1c(Cl)cc(Cl)cc1Sc1cc(Cl)cc(Cl)c1O	-4	·	0	73*	1	·
SMILES	Mtb betalactam	Mtb FBA inh	UGM FP inh	RecA splice inh	Rv3671c protease	GDH-TPI inh
CC1CC(=Cc2ccc([N+](=O)[O-])cc2)C(=O)O1 (centres undefined)	·	-2	·	·	·	31*
Cc1ccccc1-n1c(=O)c(C#N)cc2c(=O)n3ccccc3nc21	-3	+	2	i	-2	18
COC(=O)c1c(N)n(CCCN2CCOCC2)c2nc3ccccc3nc12	6	158*	2	-138	4	2
O=C(N/N=C/c1sc(=O)n(-c2ccccc2)c1Cl)c1ccncc1	98	-3	0	20	6	36*
O=C(N1CCNCC1)N1CCOCC1	-8	·	0	1	-3	·
Cc1ccnc(N2CCCC(C(=O)Nc3ccc(C)c(C)c3)C2)n1 (centres undefined)	5	4	2	0	1	5
Cc1ccc2c(CSc3nnc(N)s3)cc(=O)oc2c1	57	0	0	1	-5	19
CCn1c(N)c(C(=O)N2CCOCC2)sc1=S	3	4	1	-2	-5	31*
Cc1ccc(NC(=O)CN2C(=O)N/C(=C/c3ccc(C)s3)C2=O)cc1	6	-1	0	-10	-33	32*
N#Cc1nc(-c2cccc3ccccc23)oc1NCCN1CCOCC1	64	122*	-1	-5	3	33*
COc1ccc(C2SCC(=O)N2c2c(C)n(C)n(-c3ccccc3)c2=O)c(OC)c1 (centres undefined)	0	-1	-3	-3	3	3
COCCNc1c([N+](=O)[O-])c(=O)n(-c2ccccc2)c2ccccc12	5	-1	0	-4	8	4
COc1ccc(CSc2nnc(CNS(C)(=O)=O)o2)cc1	-1	1	0	-1	-3	0
CC(C(=O)Nc1nnc(C2CC2)s1)N1C(=O)C2CC=CCC2C1=O (centres undefined)	-3	1	3	·	-4	-5
CC(=O)COc1ccc2cc(-c3ccccc3)c(=O)oc2c1	-2	+	1	-5	7	40*
O=C(NN=Cc1c(F)c(F)c(F)c(F)c1F)c1ccc(NS(=O)(=O)c2cccs2)cc1	2	-4	-1	·	-2	36*
COC(=O)CSC(C(=O)Nc1ccc(C)c(C)c1)c1ccccc1 (centres undefined)	11	-1	-1	2	-1	5
CNc1ncc(C(=O)c2ccc(Cl)cc2)s1	8	-2	1	1	-3	47*
Cc1nc(N2CCOCC2)c2c(C)c(C(=O)Nc3ccc(F)cc3F)sc2n1	-4	1	-3	-1	-14	38*
COc1ccc(-n2c(=O)[nH]c3c(C(N)=O)nc(C4CCCCC4)nc32)cc1	16	1	2	2	-1	1
Fc1ccccc1CNc1nc(NCC2CC2)nc2ccsc12	·	-1	·	·	·	13
CCOc1ccc(/C=C/C(=O)N2CCOCC2)cc1OC	-15	6	1	4	1	32*
COc1ccc(/C=N/NC(=O)c2ccc3nc[nH]c3c2)c(OC)c1	1	0	0	-1	0	35*
O=[N+]([O-])c1ccc(-c2ccc(/C=N/c3c(-c4ccco4)nc4ccccn34)o2)cc1	98	6	1	-3	3	49*
CCOC(=O)c1[nH]c2cc(OC)c(OC)cc2c1NC(=O)c1ccc2c(c1)OCO2	3	-1	4	-4	4	5

Compound activity (PubChem)
